High-throughput results (PubChem BioAssay)
PostGolgi ctrl = yeast control strain growth, post-Golgi counter-screen | AID 738 | efflux-deficient yeast background strain, growth absorbance A615, 16 h | inhibition, % at 10 µM | hit rate 5% among 98,000
CYP2C19 act = cytochrome P450 2C19 (human) activation | P33261 | recombinant CYP2C19, luciferin-H EGE luminescence; hits give high values; 0 = fully inhibited enzyme, 1 = untreated enzyme | activation factor at 5 µM | 96,000 tested, under 10 active | AID 1025;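 active means activation factor of at least 2 at 5 µM in the primary screen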;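 further: 0 = wells with 2.5 mM tranylcypromine and 1 = vehicle-only wells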
CYP2C19 inh = blocks human cytochrome P450 2C19; inhibition, % at 5 µM; CYP2C19 Supersomes, luciferin-H EGE luminescence, 30 min; hit rate 21% among 96,000; P33261;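 active means CYP2C19 inhibition above a set limit at 5 µM in the primary screen, cut at about 50% in these data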;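 further: plate controls were negative control wells for no effect and 2.5 mM tranylcypromine positive control for full effect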
CYP2C9 inh = inhibitors of human CYP2C9 | P11712 | CYP2C9 Supersomes, luciferin-H conversion, luminescence | inhibition, % at 5 µM | hit rate 20% among 96,000;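 active means blocking of liver enzyme CYP2C9 beyond about 50% at 5 µM, limit read from the data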
Target sequence (P11712 whole entry, looked up): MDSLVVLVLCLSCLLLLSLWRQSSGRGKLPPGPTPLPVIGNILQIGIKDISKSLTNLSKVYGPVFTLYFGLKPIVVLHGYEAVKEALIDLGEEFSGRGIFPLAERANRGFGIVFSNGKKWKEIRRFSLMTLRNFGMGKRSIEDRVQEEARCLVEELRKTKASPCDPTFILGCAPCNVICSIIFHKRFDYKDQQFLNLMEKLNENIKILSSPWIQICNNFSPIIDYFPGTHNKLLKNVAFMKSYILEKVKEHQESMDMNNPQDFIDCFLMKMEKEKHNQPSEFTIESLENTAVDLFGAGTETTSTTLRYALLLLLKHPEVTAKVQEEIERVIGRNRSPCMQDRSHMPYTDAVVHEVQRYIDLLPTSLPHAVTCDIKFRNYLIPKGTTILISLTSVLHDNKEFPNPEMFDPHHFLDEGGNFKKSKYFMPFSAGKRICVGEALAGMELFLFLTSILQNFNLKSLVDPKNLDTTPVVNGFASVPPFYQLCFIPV
CYP2C9 act = CYP2C9 (human) activation | P11712 | recombinant CYP2C9, luciferin-H conversion, luminescence; hits give high values; factor 1 = untreated enzyme, 0 = blocked | activation factor at 5 µM | hit rate 1.4% among 96,000 | AID 1024;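 active means activation factor of 2 or more for CYP2C9 at a 5 µM dose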;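 further: 0 = sulfaphenazole-blocked wells and 1 = vehicle-only wells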
PostGolgi yeast = growth inhibition of a yeast mutant, post-Golgi transport screen | inhibition, % at 10 µM | post-Golgi transport phenotypic cell assay | hit rate 0.9% among 98,000 | AID 739;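 further: yeast cells grown in 1536-well plates; yeast grown about 18 h at 30C before absorbance read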
* = called active by the depositor; · = no result shown. An excerpt weighted towards active compounds, which were near 32% of everything screened. Unless noted, no stated cut-off is given here; in the data, active means inhibition above about 30%; inactive means the rest.

SMILES	PostGolgi ctrl	CYP2C19 act	CYP2C19 inh	CYP2C9 inh	CYP2C9 act	PostGolgi yeast
Cn1c(O)c(C(C#N)=C2N=c3ccccc3=N2)c2ccccc21	8.5	0.8	17.7	-87.2	1.9	-2.4
Cc1ccc(C)c(N(CC(=O)NCCSCc2ccco2)S(C)(=O)=O)c1	12.1	0.2	80.9*	88.3*	0.1	-8.5
O=C(Nc1ccon1)c1ccccc1F	11.7	0.9	10.8	7.9	0.9	7.7
Cc1ccc(C(=O)Nc2ccccc2C(=O)NCc2ccco2)cc1S(=O)(=O)N1CCCCC1	97.0*	·	·	·	·	1.6
CC(=O)Nc1ccc(SCC(=O)c2cc(C)n(C)c2C)cc1	5.1	0.2	79.1*	41.0	0.6	-4.6
C/C(N)=C(/C#N)C(=O)COC(=O)CC12CC3CC(CC(C3)C1)C2	24.4	0.2	77.5*	80.9*	0.2	1.7
CCOc1cc(C(=O)NC(C)COC)cc(OCC)c1OCC (stereo not given)	4.6	1.1	-7.9	-12.4	1.1	1.6
Cc1ccc(-c2cc(C(F)F)nc(NCC3CCCO3)n2)cc1 (stereo not given)	32.0*	·	·	·	·	6.5
CC1CCN(c2ccc(C(=O)N3CCOCC3)cc2[N+](=O)[O-])CC1	-3.1	1	-2.8	-3.4	1	-4.7
Cc1ccc2cc3cc(C(=O)NCCCN4CCCCCC4)oc3nc2c1	10.5	1	-1.6	2.6	1	7.1
O=S(=O)(/C=C/c1ccccc1)Nc1ccc(N2CCOCC2)cc1	18.2	0.1	93.7*	83.1*	0.2	-1.4
CCC(C)(C)NC(=O)Cc1ccc(C)cc1	0.8	0.6	44.0	5.7	0.9	-2.8
O=C(Nc1ccc2oc(-c3ccccc3F)nc2c1)c1ccc2c(c1)OCCO2	28.1	0.5	49.2	51.3*	0.5	6.7
Cc1ccc(NC(=O)CSC2=Nc3ccccc3C3CC=NN23)c(C)c1 (stereo not given)	0.2	0.1	92.9*	37.4	0.6	-3.7
CNC(=O)c1ccc(-c2ccccc2)s1	16.9	0.8	22.9	11.5	0.9	-0.3
C=CCNC(=O)C(C)Sc1ccc(Cl)cc1 (stereo not given)	1.3	0.3	70.1*	39.1	0.6	7.7
O=C(Nc1ccccc1)c1nnn(Cc2ccccc2)c1NC(=O)C(F)(F)F	7.0	0.4	56.9*	86.4*	0.1	2.7
CC(=O)N1N=C(c2cccc([N+](=O)[O-])c2)OC1c1ccccc1Cl (stereo not given)	9.2	0.4	62.5*	85.5*	0.1	-5.2
CCn1c(=O)n(CC)c2cc(S(=O)(=O)Nc3cc(C)cc(C)c3C#N)ccc21	2.1	0.4	62.5*	79.5*	0.2	6.8
N#CC1=C(N)NC(SCC(=O)O)=C(C#N)C12CCCC2	6.7	0.8	24.9	25.6	0.7	0.6
S=c1nc2ccccc2c2nc(-c3ccccc3)[nH]n12	43.7*	1	-4.5	5.3	0.9	7.3
Cc1cc(NC(=O)c2ccc3c(c2)C(=O)N(Cc2cccnc2)C3=O)no1	-11.3	1.1	-12.6	-40.6	1.4	-1.8
O=C(c1ccc(F)cc1)N1CCN(c2ncccn2)CC1	0.4	0.5	52.9*	2.7	1	-2.2
CCOC(=O)c1nn(-c2ccc(C)c(C)c2)cc1O	13.2	0.6	39.1	39.5	0.6	-2.0
Cc1ccc(C)c(N(C)S(=O)(=O)c2cccc3nsnc23)c1	10.1	0.6	43.6	-131.8	2.3*	-4.0
CCOC(=O)C1CCCN(C(=O)CCCn2nc(C)n3c(cc4sccc43)c2=O)C1 (stereo not given)	23.1	0.7	31.5	46.1	0.5	-3.3
CC1=NOC(=O)/C1=C\c1ccc(-c2ccc(Cl)cc2Cl)o1	35.1*	0.5	48.0	49.3	0.5	59.5*
